From PubChem BioAssay (EPA / NIEHS)
The source made the active and inactive calls. Rule for the calls: active = hit-call score of the fitted dose curve at least 0.9, where 1 is the maximum; inactive = score below 0.9.

What was measured:
[1] = ATG_ISRE_CIS: Attagene CIS-FACTORIAL HepG2 Assay for human Interferon Regulatory Factor 1 (IRF1) binding to an Interferon-Stimulated Response Element (ISRE) (AID 2282948); conditions: HepG2 ISRE cis-reporter (Attagene), mRNA transcription readout; actives raise or lower the signal
Method in brief: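 Transiently transfected HepG2 cells carrying cis-element reporter units, dosed 24 hours. Reporter mRNA quantified by RT-PCR, fluorescent primer extension, HpaI digestion and capillary electrophoresis. Bidirectional fitting relative to DMSO.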

[2] = ATG_M_32_CIS: Attagene CIS-FACTORIAL HepG2 Assay for M32 Transcription Factor (Internal Marker) (AID 2282949); conditions: HepG2 Attagene cis-factorial M32 reporter, mRNA; actives raise or lower the signal;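 note: background control marker of the multiplexed CIS panel rather than a real target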
Method in brief: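 HepG2 cells transiently transfected with multiplexed cis-regulated reporter units, dosed 24 h. Reporter mRNA quantified by RT-PCR, 6-FAM labelling, HpaI digestion and capillary electrophoresis; bidirectional fit vs DMSO.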

[3] = ATG_M_06_CIS: Attagene CIS-FACTORIAL HepG2 Assay for M06 Transcription Factor (Internal Marker) (AID 2282950); conditions: HepG2 Attagene CIS-FACTORIAL M06 internal marker reporter; actives raise or lower the signal
Method in brief: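 Measured 24 h post-dosing in transiently transfected HepG2 cells, this internal-marker endpoint reports reporter mRNA via RT-PCR with fluorescent primer extension and capillary electrophoresis. DMSO served as negative control and baseline for bidirectional fitting.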

[4] = biological target: Hypoxia-inducible factor 1-alpha (Homo sapiens) (UniProt Q16665); test: ATG_HIF1a_CIS: Attagene CIS-FACTORIAL HepG2 Assay for human Hypoxia Inducible Factor 1 (HIF1A) (AID 2282951); conditions: HepG2 Attagene cis-factorial HIF1a reporter transcription; actives raise or lower the signal
Hypoxia-inducible factor 1-alpha (Homo sapiens), sequence (Q16665 whole entry, looked up): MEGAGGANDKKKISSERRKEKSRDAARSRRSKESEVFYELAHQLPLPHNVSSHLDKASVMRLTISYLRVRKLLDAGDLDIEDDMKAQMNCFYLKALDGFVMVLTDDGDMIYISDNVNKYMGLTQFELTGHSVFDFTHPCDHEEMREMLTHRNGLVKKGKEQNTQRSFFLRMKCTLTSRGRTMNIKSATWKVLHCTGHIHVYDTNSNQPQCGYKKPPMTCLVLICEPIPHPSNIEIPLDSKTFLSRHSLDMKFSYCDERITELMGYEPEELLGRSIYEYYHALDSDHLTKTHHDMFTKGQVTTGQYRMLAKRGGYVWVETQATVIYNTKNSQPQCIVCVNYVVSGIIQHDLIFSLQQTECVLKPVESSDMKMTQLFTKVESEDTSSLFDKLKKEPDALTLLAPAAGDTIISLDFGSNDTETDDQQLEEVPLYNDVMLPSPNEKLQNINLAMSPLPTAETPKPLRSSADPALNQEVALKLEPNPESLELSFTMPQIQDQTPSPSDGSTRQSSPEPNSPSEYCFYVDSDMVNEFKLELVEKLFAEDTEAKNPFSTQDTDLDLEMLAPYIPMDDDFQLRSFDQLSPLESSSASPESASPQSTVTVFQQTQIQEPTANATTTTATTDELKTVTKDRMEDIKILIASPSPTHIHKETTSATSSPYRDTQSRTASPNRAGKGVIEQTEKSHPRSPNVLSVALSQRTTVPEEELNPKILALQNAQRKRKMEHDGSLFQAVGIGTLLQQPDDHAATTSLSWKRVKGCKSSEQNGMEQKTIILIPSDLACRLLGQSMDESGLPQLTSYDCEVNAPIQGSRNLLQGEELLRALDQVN
Method in brief: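 Activity is fitted in both directions relative to DMSO. Reporter transcripts are read by RT-PCR, fluorescent primer extension and capillary electrophoresis after 24 h chemical treatment. The cells are HepG2 carrying transiently transfected cis-element-driven reporter units responding to endogenous factors.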

[5] = biological target: Heat shock factor protein 1 (Homo sapiens) (UniProt Q00613); test: ATG_HSE_CIS: Attagene CIS-FACTORIAL HepG2 Assay for human Heat Shock Transcription Factor 1 (HSE) (AID 2282953); conditions: HepG2 HSE cis-reporter, Attagene RNA transcription; actives raise or lower the signal
Heat shock factor protein 1 (Homo sapiens), sequence (Q00613 whole entry, looked up): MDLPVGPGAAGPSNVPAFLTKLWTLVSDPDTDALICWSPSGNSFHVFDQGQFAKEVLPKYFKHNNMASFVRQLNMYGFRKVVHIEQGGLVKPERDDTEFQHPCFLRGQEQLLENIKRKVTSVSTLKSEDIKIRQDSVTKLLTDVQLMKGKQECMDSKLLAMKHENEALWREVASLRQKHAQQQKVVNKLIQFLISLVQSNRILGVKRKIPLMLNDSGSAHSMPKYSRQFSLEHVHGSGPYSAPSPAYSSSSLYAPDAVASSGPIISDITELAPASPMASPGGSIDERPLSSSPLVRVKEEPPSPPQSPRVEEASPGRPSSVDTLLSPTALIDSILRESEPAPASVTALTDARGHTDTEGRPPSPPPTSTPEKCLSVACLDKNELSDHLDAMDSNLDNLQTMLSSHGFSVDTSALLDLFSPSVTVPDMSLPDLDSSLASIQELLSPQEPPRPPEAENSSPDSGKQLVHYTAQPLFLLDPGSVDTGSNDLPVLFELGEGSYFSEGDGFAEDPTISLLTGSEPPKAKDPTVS
Method in brief: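 Reporter mRNA induction in HepG2 is measured 24 h after dosing, using transiently transfected multiplexed cis-regulated reporter units. Signal comes from capillary electrophoresis of labelled RT-PCR products, with DMSO as negative control.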

[6] = ATG_MRE_CIS: Attagene CIS-FACTORIAL HepG2 Assay for human Metal Responsive Element (MRE) (AID 2282954); conditions: HepG2 MRE cis-reporter transcription, Attagene multiplex; actives raise or lower the signal
Method in brief: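 Transient MRTU transfection of HepG2 (FuGene 6); 24 h dosing; total RNA → oligo(dT) RT, PCR, 6-FAM primer extension, HpaI cut, CE. Bidirectional fit vs DMSO.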

[7] = ATG_PBREM_CIS: Attagene CIS-FACTORIAL HepG2 Assay for human Phenobarbital-responsive Enhancer Module (PBREM) (AID 2282955); conditions: HepG2 PBREM cis-reporter, Attagene multiplexed transcription; actives raise or lower the signal
Method in brief: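 Endogenous transcription factor activity was read from reporter transcripts in transiently transfected human HepG2 liver cells after 24 h dosing. RT-PCR products were fluorescently labelled, HpaI-cut and sized by capillary electrophoresis; activity fitted bidirectionally against DMSO baseline.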

[8] = biological target: Paired box protein Pax-6 (Homo sapiens) (UniProt P26367); test: ATG_Pax6_CIS: Attagene CIS-FACTORIAL HepG2 Assay for human Paired Box 6 (PAX6) (AID 2282956); conditions: HepG2 CIS-FACTORIAL PAX6 reporter transcription, RNA readout; actives raise or lower the signal
Paired box protein Pax-6 (Homo sapiens), sequence (P26367 whole entry, looked up): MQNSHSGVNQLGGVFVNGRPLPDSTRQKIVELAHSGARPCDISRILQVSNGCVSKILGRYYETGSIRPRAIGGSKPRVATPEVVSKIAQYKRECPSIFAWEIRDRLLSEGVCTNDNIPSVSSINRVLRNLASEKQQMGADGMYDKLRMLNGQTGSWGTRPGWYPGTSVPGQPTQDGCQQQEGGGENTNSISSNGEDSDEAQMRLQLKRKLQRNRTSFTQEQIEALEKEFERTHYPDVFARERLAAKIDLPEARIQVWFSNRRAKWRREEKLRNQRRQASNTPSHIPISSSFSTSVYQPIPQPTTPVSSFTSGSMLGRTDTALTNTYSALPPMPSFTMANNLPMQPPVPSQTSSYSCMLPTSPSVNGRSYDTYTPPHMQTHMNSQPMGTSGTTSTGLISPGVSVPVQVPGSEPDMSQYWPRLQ
Method in brief: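 HepG2 cells transiently transfected with cis-promoter-driven multiplexed reporter units sensing endogenous transcription factor activity; 24 h chemical exposure. Reporter mRNA quantified by RT-PCR, 6-FAM labelling, HpaI digestion and capillary electrophoresis; bidirectional fit versus DMSO baseline.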

[9] = ATG_PXRE_CIS: Attagene CIS-FACTORIAL HepG2 Assay for human Pregnane X Receptor Element (PXRE) (AID 2282957); conditions: HepG2 Attagene CIS-FACTORIAL PXRE reporter, mRNA; actives raise or lower the signal
Method in brief: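 Cis-element reporter mRNA in human hepatoma HepG2 cells is measured 24 h post-dosing by RT-PCR, primer-extension labeling and capillary electrophoresis; gain or loss of signal is fitted relative to DMSO.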

[10] = ATG_RORE_CIS: Attagene CIS-FACTORIAL HepG2 Assay for human RAR-related Orphan Receptor Element (RORE) (AID 2282959); conditions: HepG2 Attagene cis-factorial RORE reporter, mRNA; actives raise or lower the signal
Method in brief: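 RORE reporter transcripts reflecting endogenous factor activity were read after 24 h compound exposure of transfected HepG2 cells, using reverse transcription, PCR, fluorescent labelling and capillary electrophoresis sizing. Gain or loss fitted against DMSO.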

[11] = biological target: Transcription factor Sp1 (Homo sapiens) (UniProt P08047); test: ATG_Sp1_CIS: Attagene CIS-FACTORIAL HepG2 Assay for human Specificity Protein 1 (Sp1) (AID 2282961); conditions: HepG2 Sp1 cis-reporter transcription, actives raise or lower the signal
Transcription factor Sp1 (Homo sapiens), sequence (P08047 whole entry, looked up): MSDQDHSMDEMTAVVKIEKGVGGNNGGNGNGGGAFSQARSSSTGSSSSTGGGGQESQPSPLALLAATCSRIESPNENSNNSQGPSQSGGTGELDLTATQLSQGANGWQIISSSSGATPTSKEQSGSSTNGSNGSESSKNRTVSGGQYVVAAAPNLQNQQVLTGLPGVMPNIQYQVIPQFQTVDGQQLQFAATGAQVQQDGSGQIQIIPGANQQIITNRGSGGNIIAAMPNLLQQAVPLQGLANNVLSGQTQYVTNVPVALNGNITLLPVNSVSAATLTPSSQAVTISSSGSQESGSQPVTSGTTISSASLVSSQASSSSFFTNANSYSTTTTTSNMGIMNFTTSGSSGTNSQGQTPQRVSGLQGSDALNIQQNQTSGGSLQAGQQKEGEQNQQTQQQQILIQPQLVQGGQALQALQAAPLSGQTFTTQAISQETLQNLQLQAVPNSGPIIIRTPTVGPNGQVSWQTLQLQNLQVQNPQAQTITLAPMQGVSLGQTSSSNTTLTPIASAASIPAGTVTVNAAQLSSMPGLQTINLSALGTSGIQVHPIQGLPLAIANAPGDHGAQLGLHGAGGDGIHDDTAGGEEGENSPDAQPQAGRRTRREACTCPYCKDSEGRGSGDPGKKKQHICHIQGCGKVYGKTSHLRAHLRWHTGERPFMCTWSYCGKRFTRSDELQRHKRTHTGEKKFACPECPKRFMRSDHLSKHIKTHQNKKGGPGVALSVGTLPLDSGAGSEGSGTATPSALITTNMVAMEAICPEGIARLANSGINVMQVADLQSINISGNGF
Method in brief: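 Read-out is reporter transcript level, measured by RT-PCR and fluorescent capillary electrophoresis after 24 h chemical treatment. System: transiently transfected HepG2 cells reporting endogenous transcription factor activity; gain or loss fitted against DMSO baseline.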

[12] = ATG_SREBP_CIS: Attagene CIS-FACTORIAL HepG2 Assay for human Sterol Regulatory Element Binding (SREBP) (AID 2282962); conditions: HepG2 Attagene cis-factorial SREBP reporter, mRNA; actives raise or lower the signal
Method in brief: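 HepG2 cells transiently transfected with multiplexed cis-promoter reporter units sensing endogenous transcription factors; reporter mRNA measured 24 h after dosing by RT-PCR, 6-FAM labeling, HpaI digestion and capillary electrophoresis. Bidirectional fit versus DMSO.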

[13] = biological target: Signal transducer and activator of transcription 3 (Homo sapiens) (UniProt P40763); test: ATG_STAT3_CIS: Attagene CIS-FACTORIAL HepG2 Assay for human Signal Transducer and Activator of Transcription 3 (STAT3) (AID 2282963); conditions: HepG2, Attagene cis-factorial STAT3 reporter transcription; actives raise or lower the signal
Signal transducer and activator of transcription 3 (Homo sapiens), sequence (P40763 whole entry, looked up): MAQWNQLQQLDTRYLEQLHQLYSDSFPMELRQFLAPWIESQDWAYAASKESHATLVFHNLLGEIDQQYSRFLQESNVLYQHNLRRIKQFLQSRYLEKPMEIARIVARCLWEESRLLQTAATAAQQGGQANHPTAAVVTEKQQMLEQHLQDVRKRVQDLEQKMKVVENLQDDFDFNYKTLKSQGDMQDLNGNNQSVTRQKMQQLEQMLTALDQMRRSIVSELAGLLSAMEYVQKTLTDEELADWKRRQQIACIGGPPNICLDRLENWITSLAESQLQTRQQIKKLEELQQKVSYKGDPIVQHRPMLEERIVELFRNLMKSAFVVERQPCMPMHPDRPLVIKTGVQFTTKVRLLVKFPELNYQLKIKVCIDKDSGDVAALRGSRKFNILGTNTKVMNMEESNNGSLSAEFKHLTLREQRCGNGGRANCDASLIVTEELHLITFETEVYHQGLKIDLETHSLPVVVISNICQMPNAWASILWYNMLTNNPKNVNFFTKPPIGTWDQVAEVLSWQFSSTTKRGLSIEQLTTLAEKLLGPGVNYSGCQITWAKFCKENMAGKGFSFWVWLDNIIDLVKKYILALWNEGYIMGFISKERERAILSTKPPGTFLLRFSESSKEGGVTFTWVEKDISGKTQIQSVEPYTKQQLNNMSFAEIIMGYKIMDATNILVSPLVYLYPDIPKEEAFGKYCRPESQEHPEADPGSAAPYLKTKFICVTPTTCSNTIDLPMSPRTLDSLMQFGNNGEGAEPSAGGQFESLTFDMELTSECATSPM
Method in brief: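 Endogenous STAT3-responsive cis-element activity was read in transiently transfected HepG2 cells after 24 h treatment. Reporter transcripts were quantified via RT-PCR and capillary electrophoresis, with DMSO as negative control and bidirectional curve fitting.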

[14] = ATG_TA_CIS: Attagene CIS-FACTORIAL HepG2 Assay for human TA Basal Promoter (AID 2282964); conditions: HepG2 Attagene CIS-factorial TA basal promoter reporter; actives raise or lower the signal
Method in brief: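 Cis-factorial format in HepG2: reporters report endogenous factors, not chimeric Gal4 fusions. After 24 h treatment, reporter transcripts were measured by RT-PCR-capillary electrophoresis fluorescence, analysed bidirectionally versus DMSO.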

[15] = ATG_TCF_b_cat_CIS: Attagene CIS-FACTORIAL HepG2 Assay for human T-Cell-Factor with beta-catenin (TCF/b-cat) (AID 2282965); conditions: HepG2 TCF/beta-catenin cis-reporter transcription, actives raise or lower the signal
Method in brief: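 Measured: reporter mRNA in HepG2 transiently transfected with cis-promoter reporter units, 24 h after chemical addition. Fitting was bidirectional, DMSO as negative control.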

[16] = ATG_TAL_CIS: Attagene CIS-FACTORIAL HepG2 Assay for human TAL Basal Promoter (AID 2282966); conditions: HepG2 Attagene cis-factorial TAL promoter reporter; actives raise or lower the signal;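 note: background control endpoint measuring basal TAL promoter reporter mRNA not a specific factor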
Method in brief: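 In this cell-based multiplex, HepG2 liver cells bearing cis-promoter reporter constructs are dosed for 24 hours. Total RNA is reverse-transcribed and amplified, labelled fragments are sized by capillary electrophoresis, and signal changes are fitted bidirectionally versus DMSO.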

[17] = ATG_TGFb_CIS: Attagene CIS-FACTORIAL HepG2 Assay for human Transforming Growth Factor (TGF) (AID 2282967); conditions: HepG2 Attagene CIS TGFb reporter, mRNA transcription; actives raise or lower the signal
Method in brief: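 Multiplexed cis-reporter HepG2 system, 24 h treatment; mRNA induction read by fluorescence after RT-PCR and CE; DMSO negative control, bidirectional curve fitting.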

[18] = ATG_PPRE_CIS: Attagene CIS-FACTORIAL HepG2 Assay for human Peroxisome Proliferator-activated Response Element (PPRE) (AID 2282958); conditions: HepG2 PPRE cis-element reporter, Attagene transcription factor profiling; actives raise or lower the signal
Method in brief: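 Endogenous PPRE-driven transcription is measured in HepG2 cells carrying transfected multi-reporter constructs. Reporter transcripts are quantified by RT-PCR, HpaI digestion and capillary electrophoresis 24 h after dosing. DMSO baseline, bidirectional fit.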

[19] = ATG_Sox_CIS: Attagene CIS-FACTORIAL HepG2 Assay for human SRY-box transcription factor (SOX) (AID 2282960); conditions: HepG2 Attagene cis-factorial SOX reporter, mRNA; actives raise or lower the signal
Method in brief: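 Reporter transcripts, measured by RT-PCR and capillary electrophoresis of labelled fragments, report endogenous SOX transcription factor activity. Transiently transfected human HepG2 cells receive chemical for 24 h; changes in either direction are fitted relative to DMSO.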

Measured: AC50

CCCCCCc1ccc(N)cc1
active: [1] 26.9 µM | [15] 5.73 µM
not listed: [18] | [19]
inactive: all other assays above

CCCCCCCCC(C)=O
inactive: all assays above

Cc1cncc(C)c1
not listed: [7] | [19]
inactive: all other assays above
